In ChEMBL document CHEMBL3988442, “University of Dundee, Small-Polar-MMV Screening Library” (2021):

Legend:
[1] = molecular target: T1, Aspartate--tRNA(Asp/Asn) ligase (Mycobacterium tuberculosis (strain ATCC 25618 / H37Rv)) (UniProt P9WFW3); test: Assay for Asp RNA synthetase-1 from Mycobacterium tuberculosis; type: functional; design: scale not given: direction of the effect not stated beside the values; details: 30 µM; also: in the data most compounds retested in dose-response had high values
T1 sequence (whole entry): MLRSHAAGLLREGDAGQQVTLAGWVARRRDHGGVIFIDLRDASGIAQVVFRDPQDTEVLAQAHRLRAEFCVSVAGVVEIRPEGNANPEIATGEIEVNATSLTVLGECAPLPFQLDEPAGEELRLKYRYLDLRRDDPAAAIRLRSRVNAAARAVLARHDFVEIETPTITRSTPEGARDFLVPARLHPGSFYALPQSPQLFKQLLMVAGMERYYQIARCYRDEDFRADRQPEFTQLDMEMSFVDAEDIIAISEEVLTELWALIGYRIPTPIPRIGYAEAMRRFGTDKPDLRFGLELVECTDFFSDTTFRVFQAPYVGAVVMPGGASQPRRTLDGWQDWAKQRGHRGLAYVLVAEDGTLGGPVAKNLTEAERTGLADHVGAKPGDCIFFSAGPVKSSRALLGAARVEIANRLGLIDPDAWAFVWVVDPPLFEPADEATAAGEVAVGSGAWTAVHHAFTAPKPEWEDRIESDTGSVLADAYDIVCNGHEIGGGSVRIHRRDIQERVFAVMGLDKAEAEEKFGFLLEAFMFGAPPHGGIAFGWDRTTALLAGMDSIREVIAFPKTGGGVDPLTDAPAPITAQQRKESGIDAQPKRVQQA

[2] = molecular target: Shiga toxin 2 (Escherichia coli O157:H7) (UniProt P09385+P09386); test: E. coli 0.157:H7 Shiga Toxin SOP - stx2 screening assay; type: functional; design: scale not given: direction of the effect not stated beside the values; details: 30 µM

| Compound | Percent Effect [1] [%] | Percent Effect [2] [%] |
| --- | --- | --- |
| COCCCNC(=O)N1CCCC(c2nncn2C)C1 (centres undefined) | 1.97 | 21.1 |
| CC(NC(=O)CNCCn1cccn1)c1ccc2c(c1)CCCC2 (centres undefined) | -4.86 | -9.4 |
| Cc1nc(NC2CCCC2)cc(C2CCN2C(=O)c2cccnc2)n1 (centres undefined) | 2.75 | 2.33 |
| O=C(c1cc[nH]n1)N1CCCC(c2cccc(-n3ccnc3)n2)C1 (centres undefined) | -2.72 | 9.34 |
| CN1CCCN(C[C@@H]2CN(C(=O)CCC3CCCC3)C[C@@H]2CO)CC1 | 6.99 | -19.6 |
| Cc1ccc(CN2Cc3nnn(C)c3C(COCCN(C)C)C2)s1 (centres undefined) | -3 | -6.76 |
| NC(=O)C1CN(C(=O)Nc2cc(Cl)cc(Cl)c2)CCO1 (centres undefined) | 1.82 | 8.74 |
| COc1ccccc1C1CNC(=O)c2nc(-c3cnn(C)c3)[nH]c2C1 (centres undefined) | 1.33 | -58 |
| CCOc1ccccc1C1CCCN1 (centres undefined) | 2.67 | -3.4 |
| CN(Cc1ccco1)Cc1cncc2c1CCN(c1ncccn1)C2 | 0.874 | -26.7 |
| O=C(c1cccnc1)N1CCn2nnc(COc3cccnc3)c2C1 | 6.79 | -23.3 |
| Cc1csc(N2CCN(C(=O)CCNc3ncccn3)CC2)n1 | 1.38 | 21.6 |
| CN(Cc1nc(-c2ccco2)no1)C1CCCN(c2cccnn2)C1 (centres undefined) | -3.2 | -26.8 |
| CC(=O)c1ccc(N2CCCC(CO)(CCOc3ccccc3)C2)nc1 (centres undefined) | -2.11 | -9.89 |
| Cc1cc(C)n(CCCNC(=O)C(C)NC(=O)c2ccccc2Cl)n1 (centres undefined) | 1.92 | -4.43 |
| Cc1nc(C2CCN(C(=O)c3cccnc3)CC2)c2sccn12 | 2.04 | -14.1 |
| O=C(c1ccncn1)N1CCO[C@H]2[C@@H](OCc3cccnc3)CC[C@@H]21 | 5.42 | -37.5 |
